Screening data deposited in PubChem by National Center for Advancing Translational Sciences (NCATS).
The list is not random: actives were taken first. Their share in the collection is about 2.7%.
GLP-1R inv ag: GLP-1 receptor (human) inverse agonism | P43220 | HEK293 GLP-1R CRE-luciferase, luminescence, 24 h; GLP-1R form is constitutively active | Potency, µM (doses to about 38.3 µM), most hits filed as inhibitors | AID 624417 | hit rate 1.6% among 410,000; further: nearly all actives have a fitted effect of over 55% in size
Target sequence (P43220 whole entry, looked up): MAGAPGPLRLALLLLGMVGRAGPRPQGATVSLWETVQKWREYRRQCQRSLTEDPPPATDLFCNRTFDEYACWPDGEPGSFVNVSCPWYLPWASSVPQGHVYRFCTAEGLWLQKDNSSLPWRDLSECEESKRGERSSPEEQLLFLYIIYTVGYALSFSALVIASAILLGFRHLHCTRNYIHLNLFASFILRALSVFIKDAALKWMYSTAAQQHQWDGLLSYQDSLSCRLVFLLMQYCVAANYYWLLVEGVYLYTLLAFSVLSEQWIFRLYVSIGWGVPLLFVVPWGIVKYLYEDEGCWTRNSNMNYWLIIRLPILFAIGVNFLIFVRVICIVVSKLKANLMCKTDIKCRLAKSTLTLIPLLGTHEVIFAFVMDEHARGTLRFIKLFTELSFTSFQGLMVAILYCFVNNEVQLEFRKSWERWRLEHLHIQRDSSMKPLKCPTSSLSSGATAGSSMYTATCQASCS
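Inverse agonism was detected as reduced cAMP-driven luciferase luminescence after 24 h compound treatment. The cells were HEK293 clones expressing constitutively active human GLP-1R with the reporter. Reporter-only and GPR119 cell lines served as counterscreen controls.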
TrxR1 substrate: rat thioredoxin reductase 1 substrate activity | AID 588456 | purified TrxR1 substrate turnover, NADPH consumption readout | Potency, µM (series often up to 114 µM) | O89049 | hit rate 0.01% among 390,000; further: nearly all actives have a fitted effect of over 50% in size
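Rat TrxR1, dispensed at 90 nM, was prereduced with 400 uM NADPH (final) for 5 min at ~22 deg C, then incubated with compound 15 min before 400 uM selenite. A first-read NADPH fluorescence drop versus no-compound background flagged substrates.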
GLP-1R agonist: activates the human GLP-1 receptor. P43220. HEK293 GLP-1R CRE-luciferase, luminescence, 4-6 h; cells express a hypersensitive GLP-1R form. Potency, µM (series often up to 45.6 µM), most hits filed as activators. hit rate 0.007% among 380,000. AID 624172
IDH1 R132H inh: blocks human mutant IDH1 R132H enzyme; IDH1-R132H enzyme, NADPH consumption, diaphorase/resazurin fluorescence; Potency, µM (highest dose often 76.6 µM), hits mostly inhibitors; hit rate 0.093% among 390,000; AID 602179; further: nearly all actives have a fitted effect of over 65% in size
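IDH1-R132H (0.5 ug/mL) preincubated 30 min with compound, then NADPH (0.016 mM) and alpha-KG (2 mM) added; 80 min at RT, pH 7.5. Remaining NADPH coupled via diaphorase/resazurin to fluorescence (540/590 nm); concentration-response curves normalized to no-enzyme control.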
HEK293 tox: cytotoxic in the GLP-1 receptor inverse agonist counter-screen. HEK293 cAMP-luciferase reporter cells, luminescence, 24 h. AID 624418. Potency, µM (titrated, usually from 38.3 µM), most hits filed as inhibitors. hit rate 0.13% among 410,000;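 further: loss of luciferase light is scored as toxicity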
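Seeding density was 200 cells/uL; after overnight-length (12 h) culture, 23 nL compounds went on for 24 h at 37 °C. Readout used a luciferase detection reagent, luminescence taken after 12 min at room temperature.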
rTrxR1 inhibitor: rat TrxR1 inhibition; Potency, µM (top dose mostly 114 µM), hits mostly inhibitors; hit rate 1% among 390,000; AID 588453; recombinant rTrxR1, NADPH fluorescence consumption, selenite substrate; further: nearly all actives have a fitted effect of over 65% in size
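Rat TrxR1 (90 nM in the dispensed reagent) was pre-reduced with 400 uM NADPH for 5 min at room temperature, then incubated with compound for 15 min. After 400 uM selenite was added, NADPH fluorescence (Ex 340/Em 450 nm) was followed for 8 min.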
Numbers stand for hits; [ ] = another dose, or the depositor's remark. The call rests on the fitted dose curve; in most records, active means well fitted curve in the direction sought with a large enough effect; inconclusive means small, poorly fitted or top-dose-only effect, or another doubt; inactive means no such curve, though single readings can be large; an effect the other way counts as inactive or inconclusive.

`CC(=O)N1CCc2cc(S(=O)(=O)CCC(=O)NCc3ccc(C)o3)ccc21` gave GLP-1R inv ag inactive, TrxR1 substrate inactive, GLP-1R agonist inactive, IDH1 R132H inh inactive, HEK293 tox inactive and rTrxR1 inhibitor 50µM.
COc1ccc(CNC(=O)C(c2ccc(C)o2)N(Cc2cccs2)C(=O)Cc2cccs2)cc1 (stereo unspecified) was read as GLP-1R inv ag 8.9µM, TrxR1 substrate inactive, GLP-1R agonist inactive, IDH1 R132H inh inactive, HEK293 tox inconclusive and rTrxR1 inhibitor inconclusive.
`O=C(CSc1nc2ccccc2[nH]1)Nc1nc(-c2cccc(Br)c2)cs1` gave GLP-1R inv ag inactive, TrxR1 substrate inactive, GLP-1R agonist inactive, IDH1 R132H inh inactive, HEK293 tox inactive and rTrxR1 inhibitor inactive.
`O=C([C@@H]1CC=C[C@@H]2CCN(C3CCCCC3)C(=O)[C@@H]21)N1CCOCC1` gave TrxR1 substrate inactive and rTrxR1 inhibitor inactive.
Screening CCN(CC)CCNC(=O)CCc1c(C)nc2c(c(C)nn2-c2ccc(C)c(C)c2)c1C returned GLP-1R inv ag 4µM, TrxR1 substrate inactive, GLP-1R agonist inactive, IDH1 R132H inh inactive, HEK293 tox inconclusive and rTrxR1 inhibitor inactive.
For COc1ccc(C(=O)/C=C/c2cn(CC(O)CN3CCN(C)CC3)c3ccccc23)cc1OC (stereo unspecified) the results were GLP-1R inv ag inconclusive, TrxR1 substrate inactive, GLP-1R agonist inactive, IDH1 R132H inh inactive, HEK293 tox inactive and rTrxR1 inhibitor inactive.
`CC1=C(c2ccc(C(C)C)cc2)S(=O)(=O)NC1=NCCCN1CCN(c2ccccc2F)CC1` gave GLP-1R inv ag inconclusive, TrxR1 substrate inactive, IDH1 R132H inh inactive, HEK293 tox inactive and rTrxR1 inhibitor inactive.
Screening CCCCCn1c(C)c2c(OCC)cccc(=O)c2c1C returned GLP-1R inv ag 10µM, TrxR1 substrate inactive, GLP-1R agonist inactive, IDH1 R132H inh inactive, HEK293 tox inactive and rTrxR1 inhibitor inactive.
CCC1CCCCN1CCCNC(=O)c1cn(CC)c2ccc(S(=O)(=O)N3CCc4ccccc4C3)cc2c1=O (stereo unspecified) was read as GLP-1R inv ag inconclusive, TrxR1 substrate inactive, GLP-1R agonist inactive, IDH1 R132H inh inactive, HEK293 tox inactive and rTrxR1 inhibitor inactive.
`CC(C)Cc1cc(C(=O)Nc2ccc3c(c2)OCO3)no1` gave GLP-1R inv ag 4µM, TrxR1 substrate inactive, GLP-1R agonist inactive, IDH1 R132H inh inactive, HEK293 tox inactive and rTrxR1 inhibitor inactive.
COc1ccc2c(c1)C=C/C2=C\c1ccc(N(C)C)cc1 was read as TrxR1 substrate inactive and rTrxR1 inhibitor inactive.
`CCC1=C(c2ccc(C)cc2)S(=O)(=O)N=C1N1CCC(C(=O)Nc2ccccc2F)CC1` gave GLP-1R inv ag inactive, TrxR1 substrate inactive, HEK293 tox inactive and rTrxR1 inhibitor inactive.
`COc1ccc(OCc2ccc(-c3nc(C#N)c(N4CCN(C)CC4)o3)o2)cc1` gave GLP-1R inv ag inactive, TrxR1 substrate inactive, IDH1 R132H inh inactive, HEK293 tox inactive and rTrxR1 inhibitor inactive.
`CC1(C)C(=O)C=CC(=O)C(C)(C)C(=O)C=CC(=O)C(C)(C)C2=CC=C(O2)C(C)(C)C(=O)C=CC1=O` gave GLP-1R inv ag inactive, TrxR1 substrate inactive, GLP-1R agonist inactive, IDH1 R132H inh inactive, HEK293 tox inactive and rTrxR1 inhibitor 16µM.
`Cc1oc(=O)c(NC(=O)c2cccc(Cl)c2)cc1C(=O)c1ccccc1` gave GLP-1R inv ag inactive, TrxR1 substrate inactive, GLP-1R agonist inactive, IDH1 R132H inh inactive, HEK293 tox inactive and rTrxR1 inhibitor 35.5µM.
COc1ccc(C(=O)N/C(=C/c2cccs2)c2nc3ccccc3[nH]2)cc1OC was read as GLP-1R inv ag inactive, TrxR1 substrate inactive, GLP-1R agonist inactive, IDH1 R132H inh inactive, HEK293 tox inactive and rTrxR1 inhibitor inactive.
CN(C(=O)CSc1cc(C(=O)c2nccn2C)c2ccccc2n1)c1ccccc1 was read as GLP-1R inv ag 10µM, TrxR1 substrate inactive, GLP-1R agonist inactive, IDH1 R132H inh inactive, HEK293 tox inconclusive and rTrxR1 inhibitor inactive.
Screening Cc1ccc(S(=O)(=O)N2CCC(C(=O)Nc3cc(C(F)(F)F)ccc3N3CCOCC3)CC2)cc1C returned GLP-1R inv ag 13µM, TrxR1 substrate inactive, GLP-1R agonist inactive, IDH1 R132H inh inactive, HEK293 tox inactive and rTrxR1 inhibitor inactive.
Screening N#C/C(=C\c1ccc(N2CCCCC2)o1)C(N)=O returned GLP-1R inv ag inactive, TrxR1 substrate inactive, GLP-1R agonist inactive, IDH1 R132H inh inactive, HEK293 tox inactive and rTrxR1 inhibitor inactive.
`CCOc1ccccc1C(=O)Nc1nc2c(s1)CC(C)CC2` (stereo unspecified) gave GLP-1R inv ag inactive, TrxR1 substrate inactive, IDH1 R132H inh inactive, HEK293 tox inactive and rTrxR1 inhibitor inactive.
COc1ccc(C(=O)NC(=S)Nc2ccc(S(=O)(=O)Nc3cc(OC)ncn3)cc2)cc1 was read as GLP-1R inv ag inactive, TrxR1 substrate inactive, GLP-1R agonist inactive, IDH1 R132H inh inactive, HEK293 tox inactive and rTrxR1 inhibitor 45µM.
`CCOc1ccc2ccccc2c1C(=O)N1CCN(c2ccccc2)CC1` gave GLP-1R inv ag 7.9µM, TrxR1 substrate inactive, GLP-1R agonist inactive, IDH1 R132H inh inactive, HEK293 tox inconclusive and rTrxR1 inhibitor inactive.
COc1ccc(N(C(=O)CCl)C(C(=O)NCCc2ccccc2)c2cccs2)cc1Cl (stereo unspecified) was read as GLP-1R inv ag inconclusive, TrxR1 substrate inactive, GLP-1R agonist inactive, IDH1 R132H inh inactive, HEK293 tox inconclusive and rTrxR1 inhibitor 14µM.
CC(C)(C)c1ccc(S(=O)(=O)N2CCC(O)(c3ccc(Cl)cc3)CC2)cc1 was read as GLP-1R inv ag 7.1µM, TrxR1 substrate inactive, GLP-1R agonist inactive, IDH1 R132H inh inactive, HEK293 tox inactive and rTrxR1 inhibitor inactive.
O=C(/C=C/c1ccc(O)cc1)c1ccc(NC2=C(N3CCCCC3)C(=O)c3ccccc3C2=O)cc1 was read as GLP-1R inv ag inactive, TrxR1 substrate inactive, GLP-1R agonist inactive, IDH1 R132H inh inactive, HEK293 tox inactive and rTrxR1 inhibitor 45µM.
CCc1cc2ccccc2nc1SCC(=O)NC1CCCC1 was read as GLP-1R inv ag 10µM, TrxR1 substrate inactive, GLP-1R agonist inactive, IDH1 R132H inh inactive, HEK293 tox inactive and rTrxR1 inhibitor inactive.
For Cc1ccc(C)c(S(=O)(=O)ON2C(=O)c3ccccc3C2=O)c1 the results were GLP-1R inv ag inactive, TrxR1 substrate inactive, GLP-1R agonist inactive, IDH1 R132H inh inactive, HEK293 tox inactive and rTrxR1 inhibitor 3.2µM.
Screening O=C(CNc1ccc2c(c1)OCO2)N/N=C\c1cn(Cc2ccccc2)c2ccccc12 returned GLP-1R inv ag 2.82µM, TrxR1 substrate inactive, GLP-1R agonist inactive, IDH1 R132H inh inactive, HEK293 tox inactive and rTrxR1 inhibitor inactive.
`Oc1ccc(Cl)cc1C1C=C(c2ccc3c(c2)OCO3)NC(c2ccc(Br)cc2)N1` (stereo unspecified) gave TrxR1 substrate inactive and rTrxR1 inhibitor inconclusive.
Screening O=C(CCN1C(=O)C2C3C=CC(C4CC34)C2C1=O)Oc1ccccc1 (stereo unspecified) returned GLP-1R inv ag inactive, TrxR1 substrate inactive, GLP-1R agonist inactive, IDH1 R132H inh inactive, HEK293 tox inactive and rTrxR1 inhibitor inactive.
